NadD block = inhibitors of S. aureus NadD, primary screen, biochemical, colorimetric, uHTS. purified NadD enzyme, colorimetric absorbance read-out. AID 602399, 2012. Nicotinate-nucleotide adenylyltransferase NadD (Staphylococcus aureus N315). inhibition, % at 20 µM. 360,000 tested, 0.78% active; in the data active means inhibition above about 26%
FAS TE block = FAS thioesterase domain inhibitors, primary screen, biochemical, fluorescence intensity, uHTS | Fatty acid synthase (Homo sapiens), P49327 | AID 602261, 2012 | recombinant FAS-TE, OMFH fluorogenic substrate, fluorescence endpoint | 360,000 tested, 0.67% active | inhibition, % at 15 µM;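 active means compounds whose normalised, plate-corrected inhibition of enzyme fluorescence in the single-dose primary screen is 50% or more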;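 further: 0% = DMSO with enzyme and 100% = substrate without enzyme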
rCAG binder = binders of r(CAG) RNA repeats, primary screen, biochemical, fluorescence. inhibition, % at 3 µM. 370,000 tested, 1.3% active. r(CAG) RNA repeat, TO-PRO-1 dye displacement fluorescence;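 active means inhibition above the plate cutoff, the mean of all test compounds on that plate plus 3 SD, cut at about 35% in these data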;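 further: 0% = DMSO alone and 100% = 100 µM mitoxantrone as full dye displacement; higher means more dye released from RNA so lower well fluorescence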
GRIN3A LBD mod = binders of NR3A ligand-binding domain, primary screen, biophysical, differential scanning fluorimetry, uHTS. Glutamate receptor ionotropic, NMDA 3A (GRIN3A) ligand-binding domain. Tm shift relative to glycine control, % at 25 µM. 340,000 tested, 2.5% active. NR3A LBD differential scanning fluorimetry, Tm shift; 0% = protein alone, 100% = glycine-bound protein. AID 1259313, 2017;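 active means melting temperature shift of at least 10% of the positive control shift, at one fixed dose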
Starred values were filed as active, the others as inactive; . = no result given. Most compounds without a hit are left out; they make up all but 4.3% or so of the library.

SMILES | NadD block | FAS TE block | rCAG binder | GRIN3A LBD mod
O=C(CN1CCN(S(=O)(=O)c2ccc(Br)cc2)CC1)N/N=C/c1ccc(Cl)c([N+](=O)[O-])c1 | 15 | 46 | 10 | 10*
CCOc1ccccc1NC(=O)C(OC(=O)c1ccc(O)cc1)c1ccccc1 (centres undefined) | 3 | 24 | 13 | 26*
CC(C)=CCCC1=CC[C@H]2[C@@H](C1)C(C(C)C)=CC(=O)[C@@]2(C)O | . | . | -1 | .
COc1cc(OC)cc(C(=O)Nc2ccc(C(=O)NCC3CCCO3)cc2)c1 (centres undefined) | -2 | -3 | -7 | 0
COc1ccc(NC(=O)c2ccc(N3C(=O)C4CC=C(Cl)CC4C3=O)cc2)cc1 (centres undefined) | -2 | 3 | 18 | 18*
O=C(Nc1ccc2nccnc2c1)Nc1ccccc1Cl | 0 | -7 | 1 | -11
CCOC(=O)Nc1cccnc1Sc1ccc(Cl)cc1 | -2 | -1 | -5 | 0
Cc1ccc2nc(-c3ccc(SCC(=O)N4CCc5ccccc54)nc3)[nH]c2c1 | 13 | 11 | 10 | 23*
O=C(O)c1nc2nc(Cl)c(Cl)nc2[nH]1 | -5 | -3 | -3 | 14*
Fc1cccc(F)c1Cn1ccc2ccc(-c3ccc4ccn(Cc5c(F)cccc5F)c4c3)cc21 | . | . | 4 | .
O=C(Nc1ccc(-c2nc3cc(Cl)ccc3c(=O)o2)cc1)c1ccco1 | 29 | 6 | 6 | 11*
CC(CNC(=S)Nc1cc(F)cc(F)c1)CSc1ccc(Cl)cc1 (centres undefined) | -8 | 29 | 4 | 10*
O=C(Nc1ccc2oc(=O)ccc2c1)c1ccc(-c2cccc([N+](=O)[O-])c2)o1 | 20 | 12 | 9 | 35*
CC(=O)c1c(C)oc2c1cc(NS(=O)(=O)c1ccc(C(=O)O)cc1)c1ccccc12 | 0 | 2 | 34 | -19
COc1cc(C(=O)NC(C)c2ccc(S(N)(=O)=O)cc2)ccc1OCC(=O)N1CCOCC1 (centres undefined) | 1 | -3 | 2 | 11*
C/C(=N\Nc1ccc([N+](=O)[O-])cc1)c1ccc2c(c1)OCO2 | -2 | -6 | 7 | 23*
CCOc1ccc(-c2[nH]ncc2-c2ccc(Cl)cc2)c(O)c1 | 0 | -53 | 5 | 22*
Cn1c(Nc2ccccc2)nc2ccccc21 | 5 | -3 | -3 | 12*
Nc1c(C(=O)N2CCN(c3ccccc3)CC2)nnn1Cc1ccc(Cl)cc1 | . | . | 5 | .
Clc1cccc(Nc2nc(-c3ccncc3)cs2)c1 | 0 | 1 | 5 | 31*
O=C1N(Cc2ccccc2)c2ccccc2C12CCCc1oc(CCc3ccccc3)nc12 (centres undefined) | . | . | 2 | .
CN1CCC(=NNC(=O)CN(c2ccccc2)S(=O)(=O)c2ccccc2)CC1 | -2 | -5 | 1 | 10*
Cc1[nH]n(-c2ccccc2)c(=O)c1N=Nc1ccccc1C(=O)O | -5 | -2 | 33 | 0
COc1cc([N+](=O)[O-])c(OC)cc1SCc1n[nH]c(=S)n1-c1ccc(C)cc1 | 4 | 20 | 14 | 12*
Cc1nn(Cc2ccccc2Cl)c(C)c1C(=O)NC1=NCCS1 | 0 | -7 | -2 | -3
SMILES | NadD block | FAS TE block | rCAG binder | GRIN3A LBD mod
OC[C@H]1CC[C@@H]2O[C@H](CCc3ccc(-c4ccc(F)cc4)cc3)[C@H](n3cc(C4CC4)nn3)C[C@@H]2O1 | . | . | 7 | .
Cc1nnc(SCC(=O)Nc2sc3c(c2C(=O)c2ccccc2)CCCC3)s1 | -7 | -12 | 10 | 10*
Nc1[nH]c(C(=O)c2ccccc2)c(-c2ccc3ccccc3c2)c1C(=O)NCc1ccc(-c2ccccc2)cc1 | . | . | 25 | .
CCCCN1CN2Cc3ccc(C)cc3C2CS1(=O)=O (centres undefined) | . | . | 6 | .
CCN1C(=O)[C@H]2[C@@H](c3ccc(C)cc3)N3C(=O)N(c4ccccc4)C(=O)[C@@]3(Cc3ccccc3)[C@H]2C1=O | 3 | 2 | -2 | 0
Cc1[nH]nc2c1C(c1ccc(F)cc1)N(c1ccccc1)C2=O (centres undefined) | . | . | 1 | .
Nc1cccc(N2C(=O)c3cccc4c(N)ccc(c34)C2=O)c1 | -6 | -126 | -254 | 10*
COC(=O)/C=C1/SC(=Nc2ccc(Cl)c(Cl)c2)NC1=O | 1 | 2 | 5 | 18*
Cc1ccccc1NCC(=O)N/N=C/c1c[nH]c2ccccc12 | -4 | 15 | 11 | 24*
O=C(CN1C(=O)S/C(=C/c2ccccn2)C1=O)N1CCOCC1 | 6 | -9 | -2 | 0
Cc1ccc(S(=O)(=O)NCCC(=O)Nc2ccc(S(=O)(=O)NC(C)C)cc2)cc1 | -7 | -1 | 3 | -2
O=C(N/N=C/c1cc(Cl)cc([N+](=O)[O-])c1O)c1cc(-c2ccccn2)nc2ccccc12 | 32* | 24 | . | -2
Cc1ccc(-c2nnc(SCC(=O)NNC(=S)Nc3ccccc3)n2C2CCCCC2)cc1 | . | . | 31 | .
COc1ccc(C2CC(c3ccccc3)=NN2C(=S)Nc2ccccc2)cc1 (centres undefined) | 3 | 42 | 2 | -1
CC(=O)Nc1ccc(SC[C@H](CC(C)C)N2CCN(CC(C)C)CCC2=O)cc1 | -2 | -10 | -10 | 13*
Cc1nc(-c2ccccn2)sc1C(=O)Nc1ccc(Cl)c(Cl)c1 | -4 | 31 | 5 | 26*
Cc1nn(CCc2nn[nH]n2)c2nc(C(F)(F)F)cc(C(F)(F)F)c12 | -5 | -6 | 6 | 0
Cn1ncc([N+](=O)[O-])c1C(=O)Nc1ccc(-c2nc3ccccc3[nH]2)cc1 | -3 | -5 | 6 | .
O=C(O)c1ccc(N/N=C/c2c[nH]c3ccccc23)cc1 | 0 | -3 | 5 | 10*
O=C(N/N=C/c1ccc(OCc2ccccc2)cc1)c1ccco1 | -6 | 1 | -1 | 13*
COC(=O)[C@H](CC(C)C)N(Cc1cn(CC2CCCCC2)nn1)S(=O)(=O)c1ccccc1Br | . | . | 4 | .
CC1CCCN(CCCNS(=O)(=O)c2cc3c(cc2Br)CCN3C(=O)C2CC2)C1 (centres undefined) | . | . | 6 | .
Cc1occc1C(=O)Nc1ccc2ccccc2c1 | -4 | 5 | 14 | 24*
COc1c(C(=O)NNC(=O)c2ccccc2)csc1Br | -3 | -7 | 0 | 12*
NS(=O)(=O)c1ccc(-c2ccc(/C=N/NC(=O)c3ccccc3O)o2)cc1 | -2 | 2 | 7 | 13*
CCOc1ccc(N2C(=O)Nc3ccc(Br)cc3C2(O)C(=O)NCCN(C)C)cc1 (centres undefined) | -3 | -4 | 4 | 1
CC1CC(C)CN(C(=O)CNC(=O)c2ccc3ccccc3c2)C1 (centres undefined) | -2 | -1 | -4 | 92*
CC12COC3(C(=O)Nc4ccc([N+](=O)[O-])cc4)CC1CCC32C (centres undefined) | -5 | 22 | -4 | 17*
